Results from PubChem BioAssay (NCI).
Values joined by “and” are separate entries in the source; they are usually repeats but may differ in a detail not shown here. Equal values may be shown once. Compounds without any hit were thinned out: in the full panel of roughly 83,000, 20% have a hit.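 Compound tested at a single concentration for 48 hours in 96-well plates; a percent growth value below 10 was scored as active.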 Active and inactive are the calls of the source.

What was measured:
Experiment in all cases: NCI-60 one-dose screen, 48 h (100 = growth as untreated, 0 = no growth, -100 = all killed)
Conditions in all cases: 10 µM unless noted
[1] = test system: SR leukemia
[2] = test system: RPMI-8226 leukemia
[3] = test system: OVCAR-8 ovarian
[4] = test system: OVCAR-5 ovarian
[5] = test system: OVCAR-4 ovarian
[6] = test system: SK-OV-3 ovarian
[7] = test system: IGROV1 ovarian
[8] = test system: OVCAR-3 ovarian
[9] = test system: HS 578T breast
[10] = test system: NCI/ADR-RES ovarian

SMILES	growth [1]	growth [2]	growth [3]	growth [4]	growth [5]	growth [6]	growth [7]	growth [8]	growth [9]	growth [10]
Nc1n[nH]c(=S)n1-c1ccc(Cl)cc1	96.6% (inactive)	80.8% (inactive)	100% (inactive)	98.6% (inactive)	99.5% (inactive)	102% (inactive)	110% (inactive)	100% (inactive)	100% (inactive)	100% (inactive)
C=C1C(=O)O[C@H]2[C@H]1CC/C(COC(=O)NC1CCC(O)CC1)=C\CC[C@@]1(C)O[C@@H]21 (stereo not given in full)	27.3% (inactive) and 23.4% (inactive)	61.4% (inactive) and 54.9% (inactive)	77.1% (inactive) and 79.6% (inactive)	83.9% (inactive) and 83.6% (inactive)	77.8% (inactive) and 76% (inactive)	103% (inactive) and 104% (inactive)	97.4% (inactive) and 78.2% (inactive)	44.5% (inactive) and 46.5% (inactive)	92% (inactive) and 87.6% (inactive)	99.8% (inactive) and 100% (inactive)
S=C(S)N1CCCC1	65.2% (inactive) and 83.6% (inactive)	93% (inactive) and 91.3% (inactive)	106% (inactive) and 94.1% (inactive)	112% (inactive) and 113% (inactive)	117% (inactive) and 96.8% (inactive)	116% (inactive) and 112% (inactive)	58.9% (inactive) and 56.5% (inactive)	69.5% (inactive) and 100% (inactive)	106% (inactive)	107% (inactive) and 99.1% (inactive)
O=C(Nc1cccc(-n2ccc3c(NC(=O)c4ccccc4)nccc32)c1)c1ccc(Cl)c(C(F)(F)F)c1	-21.7% (active) and 4.99% (active)	-47.6% (active) and 32.3% (inactive)	44.6% (inactive)	16.2% (inactive) and 76.5% (inactive)	6.88% (active) and 70.1% (inactive)	11.8% (inactive) and 70.6% (inactive)	4.27% (active) and 56.4% (inactive)	-86.6% (active) and 51.6% (inactive)	90.1% (inactive)	-33% (active) and 58.4% (inactive)
NC(=S)NS(=O)(=O)c1ccc(N)cc1	96.5% (inactive)	110% (inactive)	99.4% (inactive)	106% (inactive)	113% (inactive)	108% (inactive)	107% (inactive)	123% (inactive)	101% (inactive)	104% (inactive)
O=C(N/N=C/c1cccc2ccccc12)C1CC1	93.6% (inactive)	85.6% (inactive) and 97.8% (inactive)	101% (inactive) and 98.5% (inactive)	122% (inactive) and 100% (inactive)	101% (inactive)	108% (inactive) and 117% (inactive)	118% (inactive) and 107% (inactive)	113% (inactive) and 112% (inactive)	109% (inactive) and 98.6% (inactive)	115% (inactive) and 97.8% (inactive)
O=C(O)C1C2C=CC(C2)C1C(=O)O (stereo not given)	108% (inactive) and 36.9% (inactive) and 94.8% (inactive)	103% (inactive) and 29.3% (inactive) and 98.3% (inactive)	103% (inactive) and 27.9% (inactive)	102% (inactive) and 35.6% (inactive) and 98.9% (inactive)	99.2% (inactive) and 106% (inactive)	113% (inactive) and 65.1% (inactive) and 106% (inactive)	95.2% (inactive) and 25.2% (inactive) and 106% (inactive)	113% (inactive) and 41.1% (inactive) and 108% (inactive)	102% (inactive) and 105% (inactive)	104% (inactive) and 112% (inactive) and 118% (inactive)
Nc1cc2c(cc1N)-c1ccccc1C2	71.1% (inactive) and 90.7% (inactive)	41.3% (inactive) and 61% (inactive)	88.9% (inactive) and 89.5% (inactive)	122% (inactive) and 109% (inactive)	99.5% (inactive) and 107% (inactive)	96.9% (inactive) and 95.1% (inactive)	58.3% (inactive) and 79.2% (inactive)	98.6% (inactive) and 97.7% (inactive)	104% (inactive)	89.4% (inactive) and 90.2% (inactive)
O=C1C2=C(C(=O)c3ccccc31)C(O)(S(=O)(=O)O)C(O)(S(=O)(=O)O)C1N=CC=CC21 (stereo not given)	12.6% (inactive) and 61.2% (inactive)	22.9% (inactive) and 44.8% (inactive)	24.3% (inactive) and 10.6% (inactive)	51.9% (inactive)	28.7% (inactive) and 24.3% (inactive)	44.8% (inactive) and 20.9% (inactive)	33% (inactive) and -16.2% (active)	22.4% (inactive) and 3.66% (active)	13.3% (inactive)	11.3% (inactive)
CC1=CCC2CC1C2(C)C (stereo not given)	96.9% (inactive) and 91.4% (inactive)	137% (inactive) and 120% (inactive)	97.7% (inactive) and 95.8% (inactive)	80.1% (inactive) and 74.2% (inactive)	112% (inactive) and 109% (inactive)	114% (inactive) and 99% (inactive)	35.4% (inactive)	89.2% (inactive) and 95.1% (inactive)	81.8% (inactive)	102% (inactive) and 81.8% (inactive)
O=CC(O)C(O)C(O)CO (stereo not given)	109% (inactive) and 89.6% (inactive)	81.9% (inactive) and 122% (inactive)	110% (inactive) and 106% (inactive)	57.6% (inactive) and 97.7% (inactive)	101% (inactive) and 114% (inactive)	116% (inactive) and 101% (inactive)	105% (inactive)	106% (inactive)	98.4% (inactive) and 106% (inactive)	-41.1% (active) and 106% (inactive)
CNc1ccc2nc3ccc(=[N+](C)C)cc-3sc2c1	20.3% (inactive) and 28.5% (inactive)	21.3% (inactive) and 8.61% (active)	-15.7% (active) and -26.8% (active)	-8.49% (active) and -6.9% (active)	-14.7% (active)	35.2% (inactive) and 18.6% (inactive)	3.81% (active) and -25.6% (active)	-7.57% (active) and -9.51% (active)	-15% (active) and 20.2% (inactive)	2.25% (active) and 1.64% (active)
CCN(CC)CCCC(CNc1ccnc2cc(Cl)ccc12)c1ccc(Cl)cc1 (stereo not given)	-42.9% (active) and -57.7% (active)	-7.53% (active) and -24.9% (active)	7.69% (active) and 8.6% (active)	17.5% (inactive) and 62.9% (inactive)	-34.9% (active) and 14.3% (inactive)	28% (inactive) and 99.4% (inactive)	-9.56% (active) and 20.2% (inactive)	43% (inactive) and 19.9% (inactive)	21.6% (inactive)	19.5% (inactive) and 15.9% (inactive)
Clc1nc(Oc2ccccc2)nc(-c2cn(-c3ccccc3)c3ccccc23)n1	-31.7% (active)	49.1% (inactive)	38.8% (inactive)	101% (inactive)	98.8% (inactive)	103% (inactive)	28.3% (inactive)	7.87% (active)	44.1% (inactive)	84.9% (inactive)
CCNC(=O)Nc1ccc(-c2nc3c(c(N4CCOC[C@@H]4C)n2)CCN(C2COC2)C3)cc1	47.9% (inactive) and 11.8% (inactive)	23.3% (inactive) and 6.21% (active)	48% (inactive) and 0.436% (active)	46.7% (inactive) and 23.1% (inactive)	23.1% (inactive) and -13% (active)	13.9% (inactive) and -35% (active)	15.2% (inactive) and -12.9% (active)	40.4% (inactive) and 16% (inactive)	1.21% (active)	90.4% (inactive) and 12.4% (inactive)
Cn1cnc([N+](=O)[O-])c1Sc1ncnc2nc[nH]c12	44.9% (inactive)	34.1% (inactive) and 36.5% (inactive)	50% (inactive) and 75.4% (inactive)	61.8% (inactive) and 71.6% (inactive)	39.7% (inactive) and 53.2% (inactive)	16.9% (inactive)	74.5% (inactive) and 83.4% (inactive)	50.8% (inactive) and 39.5% (inactive)	79.6% (inactive) and 69.1% (inactive)	67.2% (inactive) and 57.4% (inactive)
